Of roughly 8,800 targets only a part is listed; those with a hit were picked by preference. About 0.5% of all pairs of compound and target were hits.
What was measured:
Test in all cases: log2 fold change, soluble protein after heating vs DMSO (PISA); higher = thermal stabilisation; K562 lysate, 10 uM; active = over 0.2 and 3.5 SD of the protein, either way, in both replicates (recomputed)
lapatinib = compound: CS(=O)(=O)CCNCc1ccc(-c2ccc3ncnc(Nc4ccc(OCc5cccc(F)c5)c(Cl)c4)c3c2)o1 [lapatinib]
Summary of the method: (§1)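 The values are log-two fold changes in thermal stability compared with solvent controls and come from duplicates. They were obtained by TMTpro 16plex LC-MS/MS, with channel sums equalised, on the supernatant after 21,000xg for 90 min. That supernatant came from crude K562 extract at 1 mg/mL protein treated with 10 μM compound for 30 min, heated for 3 min across 48°C-58°C, pooled and brought to 0.5% NP-40 at 4°C.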

pictilisib = compound: CS(=O)(=O)N1CCN(Cc2cc3nc(-c4cccc5[nH]ncc45)nc(N4CCOCC4)c3s2)CC1 [pictilisib]
Summary of the method: as §1

crizotinib = compound: C[C@@H](Oc1cc(-c2cnn(C3CCNCC3)c2)cnc1N)c1c(Cl)ccc(F)c1Cl [crizotinib]
Summary of the method: as §1

[1] = compound: C[C@H](C1=CC=C(C=C1)C(=O)NC2=C3C=CNC3=NC=C2)N
Summary of the method: as §1

duvelisib = compound: C[C@H](Nc1ncnc2nc[nH]c12)c1cc2cccc(Cl)c2c(=O)n1-c1ccccc1 [duvelisib]
Summary of the method: as §1

gandotinib = compound: Cc1cc(Nc2cc(CN3CCOCC3)c3nc(C)c(Cc4ccc(Cl)cc4F)n3n2)n[nH]1 [gandotinib]
Summary of the method: as §1

tozasertib = compound: Cc1cc(Nc2cc(N3CCN(C)CC3)nc(Sc3ccc(NC(=O)C4CC4)cc3)n2)n[nH]1 [tozasertib]
Summary of the method: as §1

doramapimod = compound: Cc1ccc(-n2nc(C(C)(C)C)cc2NC(=O)Nc2ccc(OCCN3CCOCC3)c3ccccc23)cc1 [doramapimod]
Summary of the method: as §1

bafetinib = compound: Cc1ccc(NC(=O)c2ccc(CN3CC[C@H](N(C)C)C3)c(C(F)(F)F)c2)cc1Nc1nccc(-c2cncnc2)n1 [bafetinib]
Summary of the method: as §1

[2] = compound: Cc1cccc(CC(=O)N2CCc3c2ccc(-c2cn(C)c4ncnc(N)c24)c3F)n1
Summary of the method: as §1

nilotinib = compound: Cc1cn(-c2cc(NC(=O)c3ccc(C)c(Nc4nccc(-c5cccnc5)n4)c3)cc(C(F)(F)F)c2)cn1 [nilotinib]
Summary of the method: as §1

[3] = compound: Cc1nc(Nc2n[nH]c3c2CN(C(=O)N[C@H](CN(C)C)c2ccccc2)C3(C)C)c2sccc2n1
Summary of the method: as §1

dasatinib = compound: Cc1nc(Nc2ncc(C(=O)Nc3c(C)cccc3Cl)s2)cc(N2CCN(CCO)CC2)n1 [dasatinib]
Summary of the method: as §1

[4] = compound: Cc1ncc(-c2ccnc(Nc3ccc(S(C)(=O)=O)cc3)n2)n1C(C)C
Summary of the method: as §1

[5] = compound: Cn1cc(-c2ccc3c(c2)CCN3C(=O)Cc2cccc(C(F)(F)F)c2)c2c(N)ncnc21
Summary of the method: as §1

quisinostat = compound: Cn1cc(CNCC2CCN(c3ncc(C(=O)NO)cn3)CC2)c2ccccc21 [quisinostat]
Summary of the method: as §1

tipifarnib = compound: Cn1cncc1[C@@](N)(c1ccc(Cl)cc1)c1ccc2c(c1)c(-c1cccc(Cl)c1)cc(=O)n2C [tipifarnib]
Summary of the method: as §1

[6] = compound: NC(=O)Nc1cc(-c2cccc(F)c2)sc1C(=O)N[C@H]1CCCNC1
Summary of the method: as §1

[7] = compound: NC(=O)c1cnc(N[C@@H]2CCCC[C@@H]2N)nc1Nc1cccc(-n2nccn2)c1
Summary of the method: as §1

[8] = compound: NC1(c2ccc(-c3nc4ccn5c(=O)[nH]nc5c4cc3-c3ccccc3)cc2)CCC1
Summary of the method: as §1

Measured: log2 fold change

MCCC1 (UniProt Q96RQ3)
inactive: lapatinib -0.022 | pictilisib -0.038 | crizotinib -0.004 | [1] 0.106 | duvelisib 0.017 | gandotinib -0.14 | tozasertib -0.019 | doramapimod 0.003 | bafetinib -0.048 | [2] -0.093 | nilotinib -0.025 | [3] 0.002 | dasatinib -0.103 | [4] 0.027 | [5] 0.008 | quisinostat -0.049 | tipifarnib 0.031 | [6] 0.035 | [7] 0.008 | [8] -0.045

LZTR1 (UniProt Q8N653)
inactive: lapatinib 0.177 | pictilisib -0.031 | crizotinib -0.092 | [1] 0.135 | duvelisib -0.033 | gandotinib -0.121 | tozasertib -0.023 | doramapimod 0.083 | bafetinib 0.005 | [2] 0.026 | nilotinib 0.016 | [3] 0.014 | dasatinib -0.063 | [4] -0.068 | [5] 0.008 | quisinostat -0.029 | tipifarnib -0.036 | [6] 0.099 | [7] -0.033 | [8] -0.019

MAPK9 (UniProt P45984)
inactive: lapatinib 0.001 | pictilisib 0.088 | crizotinib -0.021 | [1] 0.026 | duvelisib 0.006 | gandotinib 0.035 | tozasertib 0.033 | doramapimod 0.192 | bafetinib -0.011 | [2] -0.15 | nilotinib -0.015 | [3] 0.025 | dasatinib -0.005 | [4] 0.174 | [5] 0.118 | quisinostat 0.004 | tipifarnib -0.028 | [6] -0.005 | [7] 0.009 | [8] 0.012

KSR1 (UniProt Q8IVT5)
UniProt Q8IVT5, sequence (Q8IVT5 whole entry, looked up): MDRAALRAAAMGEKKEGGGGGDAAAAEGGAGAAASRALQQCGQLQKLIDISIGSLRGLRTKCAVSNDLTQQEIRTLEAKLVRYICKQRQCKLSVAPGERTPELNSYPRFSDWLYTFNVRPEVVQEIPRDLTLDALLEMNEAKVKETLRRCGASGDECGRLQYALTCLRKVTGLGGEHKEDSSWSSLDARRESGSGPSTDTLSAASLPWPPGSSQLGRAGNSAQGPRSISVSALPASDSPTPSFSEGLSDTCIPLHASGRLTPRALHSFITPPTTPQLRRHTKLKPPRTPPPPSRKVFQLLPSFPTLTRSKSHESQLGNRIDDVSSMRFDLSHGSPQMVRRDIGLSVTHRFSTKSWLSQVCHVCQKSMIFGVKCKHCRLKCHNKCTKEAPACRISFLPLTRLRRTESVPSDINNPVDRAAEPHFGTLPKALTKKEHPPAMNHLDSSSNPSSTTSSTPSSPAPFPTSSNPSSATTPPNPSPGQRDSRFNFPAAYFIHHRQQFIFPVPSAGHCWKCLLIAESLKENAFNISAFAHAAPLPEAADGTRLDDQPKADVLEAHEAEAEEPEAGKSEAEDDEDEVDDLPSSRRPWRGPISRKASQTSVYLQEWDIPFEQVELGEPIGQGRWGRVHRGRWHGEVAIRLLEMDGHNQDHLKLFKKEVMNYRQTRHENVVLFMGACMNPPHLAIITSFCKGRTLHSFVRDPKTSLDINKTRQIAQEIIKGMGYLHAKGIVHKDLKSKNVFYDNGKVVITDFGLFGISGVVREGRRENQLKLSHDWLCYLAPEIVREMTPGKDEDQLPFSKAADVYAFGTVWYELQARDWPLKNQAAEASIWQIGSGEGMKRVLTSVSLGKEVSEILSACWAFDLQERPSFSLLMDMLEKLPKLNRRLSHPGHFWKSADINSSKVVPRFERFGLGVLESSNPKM
inactive: lapatinib -0.107 | pictilisib 0.064 | crizotinib -0.015 | [1] 0.006 | duvelisib -0.026 | gandotinib -0.087 | tozasertib 0.017 | doramapimod -0.065 | bafetinib -0.038 | [2] -0.156 | nilotinib 0 | [3] -0.04 | dasatinib -0.106 | [4] 0.056 | [5] 0.057 | quisinostat -0.015 | tipifarnib -0.116 | [6] 0.069 | [7] 0.051 | [8] 0.003

MAP2K3 isoform 3 (UniProt P46734)
inactive: lapatinib -0.014 | pictilisib -0.102 | crizotinib -0.043 | [1] -0.021 | duvelisib 0.124 | gandotinib 0.038 | tozasertib 0.017 | doramapimod -0.047 | bafetinib -0.012 | [2] -0.035 | nilotinib -0.001 | [3] -0.004 | dasatinib -0.021 | [4] 0.021 | [5] 0.059 | quisinostat -0.055 | tipifarnib -0.093 | [6] 0.034 | [7] -0.03 | [8] 0.131

MAP4 (UniProt E7EVA0)
inactive: lapatinib 0.002 | pictilisib -0.054 | crizotinib -0.163 | [1] -0.096 | duvelisib 0.012 | gandotinib 0.007 | tozasertib 0.055 | doramapimod 0.017 | bafetinib -0.055 | [2] 0.008 | nilotinib 0.073 | [3] 0.021 | dasatinib -0.009 | [4] 0.046 | [5] 0.057 | tipifarnib -0.031 | [6] 0.024 | [7] 0.016 | [8] -0.1
active: quisinostat -0.271

MORF4L1 isoform 2 (UniProt Q9UBU8)
inactive: lapatinib 0.024 | pictilisib 0.023 | crizotinib 0.025 | [1] -0.058 | duvelisib 0.021 | gandotinib 0.037 | tozasertib -0.019 | doramapimod -0.047 | bafetinib -0.01 | [2] 0.006 | nilotinib 0.037 | [3] 0.069 | dasatinib -0.013 | [4] -0.009 | [5] 0 | quisinostat 0 | tipifarnib -0.009 | [6] -0.007 | [7] -0.008 | [8] -0.018

MECR (UniProt Q9BV79)
inactive: lapatinib -0.028 | pictilisib -0.038 | crizotinib 0.007 | [1] -0.11 | duvelisib 0.007 | gandotinib 0.045 | tozasertib 0.007 | doramapimod 0.02 | bafetinib -0.005 | [2] 0.013 | nilotinib -0.085 | [3] 0.012 | dasatinib -0.03 | [4] -0.004 | [5] 0.02 | quisinostat 0.07 | tipifarnib -0.009 | [6] -0.041 | [7] 0.02 | [8] -0.028

LUC7L (UniProt Q9NQ29)
active: gandotinib -0.32
inactive: lapatinib -0.022 | pictilisib -0.009 | crizotinib 0.097 | [1] -0.097 | duvelisib 0.006 | tozasertib 0.012 | doramapimod -0.028 | bafetinib -0.022 | [2] 0.023 | nilotinib -0.027 | [3] -0.113 | dasatinib -0.032 | [4] -0.047 | [5] 0.023 | quisinostat 0.22 | tipifarnib 0.033 | [6] -0.207 | [7] -0.014 | [8] 0.032

MRPL10 isoform 2 (UniProt Q7Z7H8)
inactive: lapatinib -0.02 | pictilisib -0.041 | crizotinib -0.104 | [1] 0.152 | duvelisib 0.034 | gandotinib -0.037 | tozasertib -0.01 | doramapimod 0.104 | bafetinib -0.059 | [2] -0.012 | nilotinib 0.009 | [3] 0.016 | dasatinib -0.019 | [4] 0.025 | [5] 0.054 | quisinostat -0.22 | tipifarnib -0.017 | [6] 0.015 | [7] 0.024 | [8] -0.011

LIG4 (UniProt P49917)
inactive: lapatinib 0.028 | pictilisib -0.245 | crizotinib -0.035 | [1] -0.064 | duvelisib 0.022 | gandotinib -0.07 | tozasertib -0.034 | doramapimod -0.037 | bafetinib -0.167 | [2] 0.073 | nilotinib 0.02 | [3] -0.072 | dasatinib 0.018 | [4] -0.008 | [5] -0.026 | quisinostat -0.085 | tipifarnib 0.038 | [6] 0.066 | [7] -0.045 | [8] -0.005

MED12 isoform 2 (UniProt Q93074)
UniProt Q93074, sequence (Q93074 whole entry, looked up): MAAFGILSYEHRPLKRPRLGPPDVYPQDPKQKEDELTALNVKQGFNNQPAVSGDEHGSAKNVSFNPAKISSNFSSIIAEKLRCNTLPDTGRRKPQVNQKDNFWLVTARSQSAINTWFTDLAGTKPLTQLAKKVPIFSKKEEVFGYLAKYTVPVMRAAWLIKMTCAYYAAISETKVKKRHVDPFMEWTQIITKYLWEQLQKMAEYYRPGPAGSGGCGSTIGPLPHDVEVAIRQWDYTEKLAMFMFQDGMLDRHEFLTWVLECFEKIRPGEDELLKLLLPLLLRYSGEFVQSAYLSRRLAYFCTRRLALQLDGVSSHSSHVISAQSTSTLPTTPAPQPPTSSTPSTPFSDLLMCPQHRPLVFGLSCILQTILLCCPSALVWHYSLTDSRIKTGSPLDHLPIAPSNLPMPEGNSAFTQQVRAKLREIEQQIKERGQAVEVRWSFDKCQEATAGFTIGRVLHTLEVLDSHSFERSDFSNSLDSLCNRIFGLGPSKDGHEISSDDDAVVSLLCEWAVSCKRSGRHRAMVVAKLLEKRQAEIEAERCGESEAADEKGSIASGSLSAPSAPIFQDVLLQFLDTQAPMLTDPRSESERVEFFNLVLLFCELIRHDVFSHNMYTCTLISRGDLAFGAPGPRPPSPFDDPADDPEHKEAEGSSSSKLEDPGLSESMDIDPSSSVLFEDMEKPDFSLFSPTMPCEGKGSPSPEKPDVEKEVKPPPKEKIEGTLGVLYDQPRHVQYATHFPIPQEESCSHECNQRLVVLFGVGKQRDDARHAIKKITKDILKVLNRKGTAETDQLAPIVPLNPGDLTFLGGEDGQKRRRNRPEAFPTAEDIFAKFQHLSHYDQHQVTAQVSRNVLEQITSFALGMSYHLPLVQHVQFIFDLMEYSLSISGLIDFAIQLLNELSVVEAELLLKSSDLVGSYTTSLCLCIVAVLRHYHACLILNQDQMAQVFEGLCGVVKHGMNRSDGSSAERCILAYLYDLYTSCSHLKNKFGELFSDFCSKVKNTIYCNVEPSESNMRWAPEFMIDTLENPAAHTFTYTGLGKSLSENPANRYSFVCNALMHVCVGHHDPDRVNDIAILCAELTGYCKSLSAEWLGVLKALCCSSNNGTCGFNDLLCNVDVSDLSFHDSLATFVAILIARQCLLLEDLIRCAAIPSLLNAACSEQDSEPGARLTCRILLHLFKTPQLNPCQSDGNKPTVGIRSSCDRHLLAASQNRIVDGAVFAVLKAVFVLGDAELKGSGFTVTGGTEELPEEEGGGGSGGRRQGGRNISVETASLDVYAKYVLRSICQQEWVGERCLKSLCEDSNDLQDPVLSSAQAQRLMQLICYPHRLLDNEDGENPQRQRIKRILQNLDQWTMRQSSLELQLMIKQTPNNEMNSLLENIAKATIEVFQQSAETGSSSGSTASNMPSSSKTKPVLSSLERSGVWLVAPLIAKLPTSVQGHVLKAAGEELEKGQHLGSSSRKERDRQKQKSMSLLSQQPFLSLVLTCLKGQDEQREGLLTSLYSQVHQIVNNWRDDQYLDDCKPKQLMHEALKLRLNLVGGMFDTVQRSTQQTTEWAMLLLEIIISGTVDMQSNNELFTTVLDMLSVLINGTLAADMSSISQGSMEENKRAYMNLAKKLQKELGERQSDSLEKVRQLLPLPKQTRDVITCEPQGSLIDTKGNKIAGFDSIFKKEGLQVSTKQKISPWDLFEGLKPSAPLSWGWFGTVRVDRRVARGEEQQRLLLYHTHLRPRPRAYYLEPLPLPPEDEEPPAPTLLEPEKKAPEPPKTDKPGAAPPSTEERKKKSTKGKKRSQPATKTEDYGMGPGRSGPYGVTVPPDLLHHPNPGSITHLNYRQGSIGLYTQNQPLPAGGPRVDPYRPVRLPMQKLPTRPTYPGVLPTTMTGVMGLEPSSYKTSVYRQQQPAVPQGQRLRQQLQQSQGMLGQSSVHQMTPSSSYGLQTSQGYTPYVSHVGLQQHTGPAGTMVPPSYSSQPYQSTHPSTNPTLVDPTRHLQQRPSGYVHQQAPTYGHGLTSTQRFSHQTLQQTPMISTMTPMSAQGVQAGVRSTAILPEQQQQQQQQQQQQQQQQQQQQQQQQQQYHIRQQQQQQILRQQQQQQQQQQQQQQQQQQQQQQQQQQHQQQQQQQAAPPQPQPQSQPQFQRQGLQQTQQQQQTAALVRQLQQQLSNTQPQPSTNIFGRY
inactive: lapatinib 0.009 | pictilisib 0.017 | crizotinib -0.017 | [1] 0.002 | duvelisib 0 | gandotinib -0.072 | tozasertib -0.033 | doramapimod 0.011 | bafetinib -0.012 | [2] -0.011 | nilotinib -0.017 | [3] -0.025 | dasatinib -0.024 | [4] -0.009 | [5] 0.01 | quisinostat -0.05 | tipifarnib 0.005 | [6] 0.034 | [7] 0.019 | [8] 0.002

LARS2 (UniProt Q15031)
UniProt Q15031, sequence (Q15031 whole entry, looked up): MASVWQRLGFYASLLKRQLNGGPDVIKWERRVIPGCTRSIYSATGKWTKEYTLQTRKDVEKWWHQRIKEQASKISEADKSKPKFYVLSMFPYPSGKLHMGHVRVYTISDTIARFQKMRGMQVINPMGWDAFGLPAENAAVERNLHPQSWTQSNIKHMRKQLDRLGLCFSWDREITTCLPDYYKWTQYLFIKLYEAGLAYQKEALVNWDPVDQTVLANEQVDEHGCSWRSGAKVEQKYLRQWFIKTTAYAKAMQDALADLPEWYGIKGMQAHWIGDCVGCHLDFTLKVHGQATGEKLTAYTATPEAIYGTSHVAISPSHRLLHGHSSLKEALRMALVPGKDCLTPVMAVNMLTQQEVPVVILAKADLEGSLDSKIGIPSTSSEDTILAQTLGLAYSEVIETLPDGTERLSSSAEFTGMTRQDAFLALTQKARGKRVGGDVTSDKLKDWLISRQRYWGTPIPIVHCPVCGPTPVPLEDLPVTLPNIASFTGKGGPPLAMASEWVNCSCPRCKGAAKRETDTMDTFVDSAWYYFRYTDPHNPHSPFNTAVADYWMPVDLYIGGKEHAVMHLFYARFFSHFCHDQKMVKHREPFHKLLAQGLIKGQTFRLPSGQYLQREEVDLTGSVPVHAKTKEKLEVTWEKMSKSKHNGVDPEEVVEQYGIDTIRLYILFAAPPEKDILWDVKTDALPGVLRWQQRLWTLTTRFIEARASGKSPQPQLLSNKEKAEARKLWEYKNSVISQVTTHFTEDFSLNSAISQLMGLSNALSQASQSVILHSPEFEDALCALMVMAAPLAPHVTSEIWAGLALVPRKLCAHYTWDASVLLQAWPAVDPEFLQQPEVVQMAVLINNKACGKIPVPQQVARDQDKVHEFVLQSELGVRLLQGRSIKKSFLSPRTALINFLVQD
inactive: lapatinib -0.012 | pictilisib -0.073 | crizotinib -0.047 | [1] 0.014 | duvelisib -0.039 | gandotinib -0.2 | tozasertib 0.054 | doramapimod 0.012 | bafetinib -0.067 | [2] 0.044 | nilotinib -0.002 | [3] 0.048 | dasatinib -0.075 | [4] -0.008 | [5] 0.065 | quisinostat 0.028 | tipifarnib -0.085 | [6] 0.089 | [7] 0.044 | [8] -0.036

MAN2B2 (UniProt Q9Y2E5)
active: [1] 0.595 | [2] -0.546
inactive: lapatinib 0.01 | pictilisib 0.021 | crizotinib 0 | duvelisib -0.018 | gandotinib -0.38 | tozasertib 0.003 | doramapimod -0.028 | bafetinib -0.12 | nilotinib -0.039 | [3] -0.173 | dasatinib 0.051 | [4] -0.004 | [5] 0.011 | quisinostat -0.033 | tipifarnib -0.041 | [6] 0.04 | [7] 0.038 | [8] 0.033

MAD2L1BP isoform 3 (UniProt Q15013)
inactive: lapatinib 0.017 | pictilisib -0.155 | crizotinib -0.094 | [1] 0.022 | duvelisib 0.048 | gandotinib -0.009 | tozasertib -0.071 | doramapimod 0.12 | bafetinib -0.041 | [2] 0.008 | nilotinib -0.028 | [3] 0.108 | dasatinib 0.016 | [4] -0.007 | [5] -0.026 | quisinostat -0.066 | tipifarnib 0.018 | [6] -0.019 | [7] 0.048 | [8] -0.056

MAP7D3 (UniProt Q8IWC1)
UniProt Q8IWC1, sequence (Q8IWC1 whole entry, looked up): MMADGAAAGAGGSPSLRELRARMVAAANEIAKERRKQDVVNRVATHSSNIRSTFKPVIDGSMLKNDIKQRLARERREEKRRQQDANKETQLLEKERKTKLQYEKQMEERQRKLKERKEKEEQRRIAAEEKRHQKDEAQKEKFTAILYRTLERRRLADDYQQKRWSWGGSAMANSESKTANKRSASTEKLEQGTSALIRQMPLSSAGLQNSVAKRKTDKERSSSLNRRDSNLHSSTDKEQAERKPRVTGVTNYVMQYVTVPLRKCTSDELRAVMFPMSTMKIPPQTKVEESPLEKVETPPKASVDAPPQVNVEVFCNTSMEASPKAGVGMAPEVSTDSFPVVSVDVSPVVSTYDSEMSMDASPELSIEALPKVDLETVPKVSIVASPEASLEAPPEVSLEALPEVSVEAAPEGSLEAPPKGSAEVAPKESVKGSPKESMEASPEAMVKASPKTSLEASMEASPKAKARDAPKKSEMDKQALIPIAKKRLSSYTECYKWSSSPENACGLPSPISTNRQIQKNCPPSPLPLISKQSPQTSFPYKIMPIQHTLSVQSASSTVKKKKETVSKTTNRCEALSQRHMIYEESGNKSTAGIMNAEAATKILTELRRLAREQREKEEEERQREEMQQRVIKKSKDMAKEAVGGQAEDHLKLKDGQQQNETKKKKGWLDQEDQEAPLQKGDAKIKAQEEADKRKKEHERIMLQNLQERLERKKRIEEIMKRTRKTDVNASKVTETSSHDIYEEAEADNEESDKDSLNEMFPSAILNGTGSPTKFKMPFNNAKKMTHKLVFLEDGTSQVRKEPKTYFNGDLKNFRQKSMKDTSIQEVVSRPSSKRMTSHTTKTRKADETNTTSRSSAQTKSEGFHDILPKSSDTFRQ
inactive: lapatinib 0.033 | pictilisib 0.01 | crizotinib -0.006 | [1] -0.055 | duvelisib -0.068 | gandotinib 0.021 | tozasertib 0.066 | doramapimod 0.065 | bafetinib -0.128 | [2] 0.06 | nilotinib -0.012 | [3] -0.01 | dasatinib 0.03 | [4] -0.037 | [5] 0.029 | quisinostat -0.101 | tipifarnib 0.014 | [6] 0.003 | [7] -0.016 | [8] 0.005
